NS3h inh CB – hepatitis C NS3 helicase inhibition, primary screen | NS3h Cy5-dT15 DNA binding, fluorescence polarization | 16,000 tested, 1.6% active | AID 687043 | inhibition, % at 100 µM;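 active = inhibition above the average over every tested compound plus 3 SD, cut at about 40% in these data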
Cy5 interf NS3h – counter-screen for HCV NS3 helicase inhibitors: fluorescence interference | Cy5-dT15 DNA with NS3h; actives lie on both sides; signal over control mean, under 1 quenches | fluorescence interference ratio at 100 µM | 16,000 tested, 6% active | AID 720488;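 active = compound fluorescence over control fluorescence at most 0.8, a quencher, or at least a set upper limit, an enhancer; inactive = ratio between 0.8 and the set upper limit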
HCV NS3h conf – hepatitis C NS3 helicase inhibition, confirmation; shares compounds with NS3h inh CB; NS3h binding to Cy5-dT15 DNA, fluorescence polarization; inhibition, % at 100 µM; 240 tested, 20% active; AID 720485;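 active = percent inhibition of 50% or more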
SSB-DNA FP CB – counter-screen for HCV NS3 helicase inhibitors: E. coli SSB binding; 240 tested, 40% active; shares compounds with NS3h inh CB; E. coli SSB binding Cy5-dT15, fluorescence polarization; inhibition, % at 100 µM;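 active = inhibition of at least 50%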;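 also: displacers lower Cy5 polarization so higher inhibition means more SSB displaced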
Target sequence (P0AGE0 whole entry, looked up): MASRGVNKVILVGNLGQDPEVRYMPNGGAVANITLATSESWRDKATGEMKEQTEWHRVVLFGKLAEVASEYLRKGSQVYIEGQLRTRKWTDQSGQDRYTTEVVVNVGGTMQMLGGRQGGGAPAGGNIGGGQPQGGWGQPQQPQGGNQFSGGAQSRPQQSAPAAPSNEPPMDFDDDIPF
Cy5 SSB interf – Cy5 fluorescence interference in NS3h counter-screen | shares compounds with NS3h inh CB | Cy5-dT15/E. coli SSB fluorescence interference; actives lie on both sides | fluorescence interference ratio at 100 µM | 240 tested, 8% active | AID 720487;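 active = fluorescence interference ratio at or above 1.2, signal boosting, or at or below 0.8, signal quenching; inactive = ratio between 0.8 and 1.2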
Cy5 interf conf – Cy5 fluorescence interference, confirmation counter-screen. shares compounds with NS3h inh CB. Cy5-dT15 DNA/NS3h fluorescence interference counterscreen. fluorescence interference ratio at 100 µM, hits read low. 240 tested, 44% active;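 active = fluorescence interference ratio at or below 0.8 quencher or at or above a set limitenhancer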
Numbers stand for hits; – = inactive; · = no result shown. Compounds with a hit are over-represented: about 6.8% of the library has one in this group of screens.

SMILES	NS3h inh CB	Cy5 interf NS3h	HCV NS3h conf	SSB-DNA FP CB	Cy5 SSB interf	Cy5 interf conf
Cc1ccc(-c2nc3cc(Cl)cc(Cl)c3o2)cc1NC(=O)Cc1ccccc1	–	–	·	·	·	·
O=C(Nc1ccc(F)c([N+](=O)[O-])c1)c1cc(I)ccc1Cl	–	–	·	·	·	·
O=C1NC(=O)N(c2cccc(F)c2)C(=O)/C1=C/c1ccc(OCc2cccc(C(=O)O)c2)cc1	41	–	–	–	–	0.75
Cc1cc(C)n(S(=O)(=O)c2ccc3c(c2)C(=O)c2cc(S(=O)(=O)n4nc(C)cc4C)ccc2-3)n1	–	0.64	·	·	·	·
COc1ccc(-n2c(C)c([N+](=O)[O-])c3ccc(O)c(CN(CCO)CCO)c32)cc1	–	–	·	·	·	·
CCC(C(=O)Nc1nc2ccccc2s1)c1ccccc1 (centres undefined)	–	–	·	·	·	·
COc1ccc(/C(N)=N\OC(=O)c2ccccc2I)cc1	–	–	·	·	·	·
COCCN1C(=O)/C(=C\c2ccc(F)cc2)C(C(=O)OC)=C1C	–	–	·	·	·	·
Cc1ccc(OC(=O)C23CC4CC(CC(C4)C2)C3)c(C)n1	–	–	·	·	·	·
O=C(Nc1cccc2nsnc12)c1ccc(OCc2ccccc2)cc1	–	–	·	·	·	·
CN1CCN(C(=O)c2cnn3c2NC(c2ccc(Br)cc2)CC3C(F)(F)F)CC1 (centres undefined)	–	–	·	·	·	·
COc1ccc(C2CC(C(F)(F)F)n3ncc(C(=O)Nc4cccc(C(C)O)c4)c3N2)cc1OC (centres undefined)	–	0.7	·	·	·	·
O=C(c1ccccc1[N+](=O)[O-])N(Cc1ccccc1)Cc1ccccc1	–	–	·	·	·	·
O=C(Cc1ccc(Cl)cc1)NCCN1CCOCC1	–	–	·	·	·	·
COc1ccc(N(CC(=O)Nc2ccc(C)cc2C)S(=O)(=O)c2ccc(C)cc2)cc1	–	–	·	·	·	·
Cc1nc(C=C2C(=O)C=Cc3ccccc32)c(O)o1	–	–	·	·	·	·
CCOc1ccccc1NC(=O)CN(c1ccc(OC)cc1OC)S(C)(=O)=O	–	–	·	·	·	·
C/C(=N\N=C1/c2ccccc2C(=O)C1C(=O)C(c1ccccc1)c1ccccc1)c1cccs1 (centres undefined)	–	0.68	·	·	·	·
Cc1ccc(C)n1-c1ccc(C(=O)O)c(O)c1	90	1.3	101	99	–	–
Cc1oc2ccccc2c1/C=N\n1cnc2sc3c(c2c1=O)CCCC3	–	–	·	·	·	·
COc1ccc(C2=C/C(=C/c3ccc(OC)c(Br)c3)C(=O)O2)cc1	–	–	·	·	·	·
Cc1ccc(OCCOCCOc2cccc(/C=c3\sc4nc5ccccc5n4c3=O)c2)cc1	–	–	·	·	·	·
COc1ccc(N2C(=O)NC(=O)/C(=C\c3ccc(O)c(Cl)c3)C2=O)cc1	47	–	–	–	–	0.75
CC(=O)Nc1ccc(C(=O)/C=C/c2ccc(/C=C/C(=O)c3ccc(NC(C)=O)cc3)cc2)cc1	–	–	·	·	·	·
CSc1ccc(/C=C/C(=O)c2ccc(NC(=O)c3cccs3)cc2)cc1	–	0.71	·	·	·	·
SMILES	NS3h inh CB	Cy5 interf NS3h	HCV NS3h conf	SSB-DNA FP CB	Cy5 SSB interf	Cy5 interf conf
CCN(CC)C(=S)Sc1nc(Nc2cccc(C)c2)nc(Nc2cccc(C)c2)n1	–	–	·	·	·	·
COc1ccc(N(CC(=O)Nc2cccc(Br)c2)S(=O)(=O)c2ccccc2)cc1Cl	–	–	·	·	·	·
COc1ccc(C2CC(C(F)(F)F)n3ncc(C(=O)Nc4cc(Cl)ccc4O)c3N2)cc1OC (centres undefined)	–	–	·	·	·	·
COc1ccc(NC(=O)/C(C#N)=C\c2ccc(-c3ccc(C(=O)O)c(Cl)c3)o2)cc1	59	–	–	–	–	0.75
N#C/C(=C\c1ccc(OCc2ccccc2)cc1)c1nc(-c2ccc(Br)cc2)cs1	–	–	·	·	·	·
COc1ccc(N2C(=O)c3ccccc3NC2c2ccccc2)cc1 (centres undefined)	–	–	·	·	·	·
C=CCOc1ccccc1/C=C1/C(=O)ON=C1c1ccc(Cl)cc1	53	–	–	–	–	–
O=C(c1ccccc1)N1CCN(C(=O)c2nn3c(C(F)(F)F)cc(-c4cccs4)nc3c2Br)CC1	–	0.71	·	·	·	·
Cc1cc(/C=C2\C(=O)NC(=O)N(c3cccc(F)c3)C2=O)c(C)n1C	–	–	·	·	·	·
COc1ccccc1N1CCN(C(=O)CN(c2cc(Cl)ccc2OC)S(=O)(=O)c2ccc(C)cc2)CC1	–	–	·	·	·	·
COc1ccc(C(=O)NCCNc2ccc([N+](=O)[O-])cc2)cc1OC	–	–	–	–	–	0.72
Cc1ccc(S(=O)(=O)N=Nc2c(O)[nH]c3ccc(Br)cc23)cc1C	–	–	·	·	·	·
CSc1ccccc1N1C(=O)C=CC1=O	–	–	–	–	–	0.75
COc1cc(NC(=O)c2cccs2)c(Cl)cc1NC(=O)c1ccccc1	–	–	·	·	·	·
COc1cc(/C=C2\NC(=S)NC2=O)ccc1OC(=O)C12CC3CC(CC(C3)C1)C2	–	0.68	·	·	·	·
CCCC(C)NC(=O)c1ccc(Cl)cc1 (centres undefined)	–	–	·	·	·	·
C=CCOc1ccccc1C=C1C(=O)NC(=S)NC1=O	56	–	–	107	–	–
CCOc1ccc(NCC(O)CSCC(O)CNc2ccc(OCC)cc2)cc1 (centres undefined)	–	–	·	·	·	·
COc1ccc(NC(=O)/C=C/c2ccccc2Cl)c([N+](=O)[O-])c1	–	–	·	·	·	·
CN(C1=NC(=O)/C(=C\C=C\c2ccccc2)S1)c1ccc(O)cc1	52	–	–	–	–	0.69
COc1cc(OC)c(C=C2C(=O)NC(=S)NC2=O)cc1Br	59	–	–	–	–	–
O=C(NCCc1ccccc1)c1cc2n(n1)C(C(F)(F)F)CC(c1cccs1)N2 (centres undefined)	–	–	·	·	·	·
CCCc1cc(=O)n2[nH]c(-c3ccc(F)cc3)cc2n1	–	–	·	·	·	·
CCc1ccc(NC(=O)CSc2nnc(-c3ccco3)n2-c2ccccc2)cc1	–	0.8	·	·	·	·
CCOC(=O)C1=C(O)/C(=C/c2ccc(OC)c(OC)c2)SC1=Nc1ccc([N+](=O)[O-])cc1	–	–	·	·	·	·
SMILES	NS3h inh CB	Cy5 interf NS3h	HCV NS3h conf	SSB-DNA FP CB	Cy5 SSB interf	Cy5 interf conf
CCOc1ccc(C(=O)Nc2ccc(N3CCOCC3)c(Cl)c2)cc1Cl	–	–	·	·	·	·
CC(=O)c1ccc(-n2c(C)ccc2C)cc1	–	–	·	·	·	·
O=C1NC(=Nc2ccc(F)cc2)S/C1=C/c1ccccc1F	112	1.7	–	–	–	–
CC(O)c1cccc(NC(=O)c2cc3n(n2)C(C(F)(F)F)CC(c2ccc(Cl)cc2)N3)c1 (centres undefined)	–	–	·	·	·	·
Cc1ccccc1N1C(=O)NC(=O)/C(=C\c2ccc(OCc3cccc(C(=O)O)c3)cc2)C1=O	42	–	–	68	–	0.8
Cc1ccccc1/C=C1/SC(=Nc2ccc(F)cc2)NC1=O	–	–	·	·	·	·
COc1ccc(CCN2C(=O)/C(=C/c3c(NCCCn4ccnc4)nc4c(C)cccn4c3=O)SC2=S)cc1OC	–	–	·	·	·	·
COc1ccc(/C=C/C(=O)NCC2CCCO2)cc1Br (centres undefined)	–	–	·	·	·	·
Cc1cc(Cl)ccc1OCC(O)CN1CCCC1 (centres undefined)	–	–	·	·	·	·
O=C(NC(=S)Nc1ccc(NC(=O)c2ccc(Cl)cc2Cl)cc1)c1ccccc1	–	–	·	·	·	·
COc1ccc(N2C(=O)NC(=O)/C(=C\c3cc(OC)c(OC)cc3OC)C2=O)cc1	–	–	·	·	·	·
COC(=O)c1ccc(-c2ccc(/C=C3/SC(=S)N(c4ccccc4)C3=O)o2)cc1	–	–	·	·	·	·
O=C(CCC(=O)OCC(F)(F)C(F)F)Nc1nc2ccccc2s1	–	0.71	·	·	·	·
C=CCOc1ccc(C=C2C(=O)NC(=S)NC2=O)cc1OC	82	–	51	92	–	0.77

Screening data as filed in PubChem.
